# High-throughput results from PubChem.
# D1 antagonist = antagonists of human D1 dopamine receptor | HEK293 TREx D1 cells, calcium flux, dopamine EC80; active compounds read low | 3.2% of 360,000 active | P21728 | activity change, negative = inhibition, % at 10 µM; in the data active = activity change below about -30%; note: % is set by controls: 0 for no effect and ±100 for the full control effect
# Target sequence (P21728 whole entry, looked up): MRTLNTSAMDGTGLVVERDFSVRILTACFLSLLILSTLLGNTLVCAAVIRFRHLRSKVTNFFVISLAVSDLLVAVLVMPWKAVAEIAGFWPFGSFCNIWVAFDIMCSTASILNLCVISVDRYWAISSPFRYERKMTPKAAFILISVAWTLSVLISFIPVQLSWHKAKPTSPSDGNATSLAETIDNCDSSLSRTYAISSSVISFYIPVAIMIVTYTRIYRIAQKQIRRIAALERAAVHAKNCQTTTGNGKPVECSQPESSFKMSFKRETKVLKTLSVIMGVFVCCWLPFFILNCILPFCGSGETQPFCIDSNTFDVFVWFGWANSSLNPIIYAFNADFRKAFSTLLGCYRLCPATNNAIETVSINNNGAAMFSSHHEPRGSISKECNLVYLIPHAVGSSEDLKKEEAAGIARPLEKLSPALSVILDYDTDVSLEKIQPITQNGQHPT
#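 HEK293 T-REx cells expressing inducible, force-coupled D1 receptor; no-wash Ca dye, 30–90 min RT. Cmpd → 180 s read at 1 Hz → EC80 DA → 180 s read.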
# D3 ag = activates the human D3 dopamine receptor; P35462; 0.58% of 410,000 active; D3R DiscoveRx beta-arrestin cells, luminescence, 90 min; max activation, %; AID 652048; in the data active = max activation above about 30%; note: 0% is about no effect
#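 Agonist-mode cell screen: cells plated at 1500/well and incubated overnight at 37 °C, then exposed to library compounds for 90 min at 37 °C. Detection reagent was added for 30–60 min at room temperature, and luminescence was read.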
# D1 ag = activates the human D1 dopamine receptor; P21728; HEK293 T-REx D1 cells, calcium flux, agonist mode; activation, % at 2 µM; 1% of 360,000 active; in the data active = activation above about 30%; note: 0% is about no effect
#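 Tetracycline-induced HEK293 TREx D1 cells, force-coupled to calcium signalling, were dye-loaded with a no-wash calcium kit. Compound was pin-added after a 10 s baseline. Fluorescence was read kinetically at 1 cycle/s for 180 s, with calcium rises flagged as agonism.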
# D1 PAM = potentiators of human D1 dopamine receptor. P21728. HEK293 TREx D1 cells, calcium flux, dopamine EC20 potentiation. potentiation, % at 10 µM. 0.036% of 360,000 active. AID 504651; in the data active = potentiation above about 30%; note: 0% is about no effect
# D3 antag = antagonists of human D3 dopamine receptor; D3R cells, DiscoveRx beta-arrestin luminescence, antagonist mode; active compounds read low; max response, negative = inhibition, %; 2.5% of 360,000 active; P35462; in the data active = max response below about -50%; inconclusive = no clear call, values can overlap the other calls; note: % is set by controls: 0 for no effect and ±100 for the full control effect
#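 Cells plated overnight at 1500 cells/well, then exposed to library compounds with dopamine controls for 90 minutes at 37 degrees C. DiscoveRx reagent added for 30–60 minutes at room temperature; luminescence read, quantitative HTS format.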
# * = called active by the depositor; ? = inconclusive; · = not tested or not shown; ! = not active in a repeat. Only some compounds are listed: those with a hit (about 6% of all), similar ones and a draw of the others.
SMILES,D1 antagonist,D3 ag,D1 ag,D1 PAM,D3 antag
Cc1c(C(=O)N2CCC(c3nc4ccccc4s3)CC2)oc2ccc(Cl)cc12,1,-5,13,0,·
Cc1ccc(N(C)S(=O)(=O)c2ccc(-c3cnc(C4CC4)o3)cc2)cc1,-32*!,-2,13,-3,-26
Cc1ccc2c(C)c(C(=O)Nc3c(C)n(C)n(-c4ccccc4)c3=O)oc2c1C,-37*,2,0,-7,1
O=C1NN(c2ccc(F)cc2)C(=O)/C1=C/c1cccs1,4,-6,2,-3,-63*
Cc1cccc(CNC(=O)C2CCC(=O)N(C3CCCC3)C2)c1 (configuration not stated),-45*,0,1,-1,4
O=C(CN1C(=O)C2CCCCN2c2ccc(C(=O)N3CCCC3)cc21)NCc1ccc(F)cc1 (configuration not stated),13,3,1,4,·
Cc1cc(C)cc(-n2ccnc2SCC(=O)Nc2ccc(C)cc2C)c1,-18,-15,7,2,·
Cc1cc(C(=O)N/N=C/c2cc(Br)cc([N+](=O)[O-])c2O)c2ccccc2n1,1,-14,1,-7,-94*
COc1ccc(NC(=O)C2=CC(c3ccc(C)cc3)=NS(=O)(=O)N2C)cc1OC,-10,-2,1,-2,-7
COc1cc(C(=O)NC(CCSC)C(=O)Nc2ccc(N3CCOCC3)cc2)cc(OC)c1OC (configuration not stated),·,-4,·,·,-73*
COC(=O)[C@@H]1C[C@@]2(O)[C@H](O)[C@H](O)[C@H](O)C[C@H]2N1CC1CC1,-15,12,5,4,-7
O=C(CN1CCOCC1)Nc1cc(C(F)(F)F)ccc1Cl,1,3,3,-3,17
O=C(NCCCNCc1ccccc1)c1ccccn1,-7,-15,1,-4,-66*!
CC(C)c1nn2c(=O)cc(COC(=O)CNC(=O)c3ccccc3)nc2s1,-12,-10,-2,-6,·
COC(=O)c1c(SCC(=O)Nc2cccc(C(F)(F)F)c2)[nH]c2ccccc2c1=O,-6,-9,3,0,·
Cc1ccc(S(=O)(=O)N2CCC(C(=O)NC3CC(C)(C)NC(C)(C)C3)CC2)cc1C,-16,1,1,-6,-5
CCCC(=O)NCC(c1ccc2c(c1)OCO2)N1CCOCC1 (configuration not stated),-10,-14,2,-2,·
CC1SCCN1S(=O)(=O)c1ccc2ccccc2c1 (configuration not stated),-8,0,1,10,-59*
COc1ccc2[nH]c(=O)c(CN(C(=O)c3cccc(Cl)c3)c3cccc(C)c3)cc2c1,-1,8,0,0,·
COC(=O)[C@]12CCCCC=C1N(CCc1ccc(OC)c(OC)c1)C(=O)[C@H](CC(=O)NCC1CCCCC1)C2,·,-11,·,·,-19
O=C(N/N=C/c1c[nH]c2ccccc12)c1ccc([N+](=O)[O-])cc1Cl,-48*,-2,6,-13,-21
Cc1cccc(NC(=S)NC(=O)CCc2ccccc2)c1C,20,-2,12,5,-14
Cc1cc(=O)[nH]c2nnc(SCc3cccc(F)c3)n12,·,-13,-5,1,·
COc1ccc(CCNC(=O)CCn2c(=O)c3ccccc3n(Cc3c(C)cc(C)cc3C)c2=O)cc1OC,-11,4,-1,0,·
COc1cc(/C=N/NC(=O)c2cccnc2)cc(Br)c1O,-4,-1,4,4,-5
SMILES,D1 antagonist,D3 ag,D1 ag,D1 PAM,D3 antag
O=C(CC(=O)c1ccccc1)Nc1cc(C(F)(F)F)ccc1Cl,-5,-3,9,-4,0
O=C(Nc1ccc(CN2CCCCC2)cc1)c1cccc(F)c1,9,-1,3,-8,-11
O=C(NCc1ccc(F)cc1)c1cc(C2CCCN(S(=O)(=O)c3ccccc3)C2)on1 (configuration not stated),·,-5,·,·,-20
CN(C)c1ccc(CN(Cc2ccco2)C(=O)COc2ccc(F)cc2)cc1,-9,-8,-2,2,·
CC(=O)Nc1ccc(S(=O)(=O)Nc2ccc(C(=O)NCC(=O)O)cc2)cc1,-66*,4,2,-3,3
N#Cc1ccccc1OCCCN1CCC(C(O)(c2ccccc2)c2ccccc2)CC1,·,-18,·,·,-96*
Cc1ccc(NC(=O)c2sc3nc[nH]c(=O)c3c2C)cc1C,4,0,2,2,·
CCOC(=O)Cc1cc(-c2ccc(F)cc2)nc2ccc3ccccc3c12,-57*,2,9,-11,26
CC(C)C[C@H](NC(=O)[C@@H](Cc1c[nH]c2ccccc12)NC(=O)[C@H](Cc1ccc(O)cc1)NC(=O)[C@H](CO)NC(=O)[C@H](Cc1c[nH]c2ccccc12)NC(=O)[C@H](Cc1cnc[nH]1)NC(=O)[C@@H]1CCC(=O)N1)C(=O)N[C@@H](CCCN=C(N)N)C(=O)N1CCC[C@@H]1C(=O)NCC(N)=O,·,5,·,·,·
Cc1ccccc1CNC(=O)Cc1ccc(NC(=O)N2CCCCc3ccccc32)cc1,-3,3,3,-3,·
CCc1ccc(S(=O)(=O)/N=C2\C=C(NS(=O)(=O)c3ccccc3)C(=O)c3ccccc32)cc1,-19,-13,-1,-2,?
O=C(CSc1n[nH]c(=O)n1C1CC1)c1ccc2c(c1)OCCO2,-1,5,13,-2,25
O=C(Cn1cc(C(F)(F)F)ccc1=O)NC1CCCC1,-44*,-4,2,-2,10
N=C1/C(=C\c2coc3ccccc3c2=O)C(=O)N=C2SC(c3ccncc3)=NN12,-31*,-11,256*,-2,?
CCOC(=O)c1sc(NC(=S)NC(=O)CC(C)C)cc1C,2,8,4,-8,-78*
Cc1c(Cl)cccc1Nc1nc(N)nc(CSc2nc3ccccc3s2)n1,-44*!,5,4,-2,31
Cn1cc([C@@H]2C[C@H]3CN(Cc4cccc(Cl)c4)C(=O)[C@]34CCCN24)c(-c2ccccc2)n1,-31*,-7,17,-4,-7
CC1c2cc3c(cc2CCN1C(=O)c1cccc(F)c1)OCCCO3 (configuration not stated),-20,1,1,6,-21
C/C(=N\NC(=O)c1c(Cl)cnn1C)c1ccc(NC(=O)c2ccc(Br)o2)cc1,-43*,-10,2,-8,4
CCOc1ccc(NC(=O)Cc2ccccc2)c([N+](=O)[O-])c1,9,-7,0,-5,-1
Cc1cc(C)cc(OCC(=O)N/N=C/c2ccc([N+](=O)[O-])o2)c1,-38*,8,0,-10,8
CC(C)(C)c1ccc(-n2ncc3c2CCCC3NC(=O)CCN2CCCCC2=O)cc1 (configuration not stated),-5,10,7,1,2
COc1ccc2nc(NC(=O)c3cccc(-c4cc5ccccc5oc4=O)c3)sc2c1,-33*,-1,2,-7,-20
CCN1CCc2nc(SCC(=O)Nc3ccc(OC)cc3)c(C#N)cc2C1,5,9,0,-1,-70*
CCN(CC)S(=O)(=O)c1cccc(C(=O)Oc2cccnc2)c1,2,-5,6,-1,-53*
Cc1cccc(N2CCN(C(=O)Cc3c(C(=O)O)c(C)cn3C)CC2)c1C,12,7,0,2,·
